Active and inactive are the calls of the source. Rule for the calls: active = hit-call score of the fitted dose curve at least 0.9, where 1 is the maximum; inactive = score below 0.9.
Columns and labels:
[1] = ATG_RORE_CIS: Attagene CIS-FACTORIAL HepG2 Assay for human RAR-related Orphan Receptor Element (RORE) (AID 2282959); details: HepG2 Attagene cis-factorial RORE reporter, mRNA; actives raise or lower the signal
In short: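 Fluorescence intensity of reporter-specific cDNA fragments, separated by capillary electrophoresis, gives the signal. Source: HepG2 liver cells transiently transfected with cis-element reporters and exposed 24 h; DMSO-normalized bidirectional fit.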

[2] = ATG_Sox_CIS: Attagene CIS-FACTORIAL HepG2 Assay for human SRY-box transcription factor (SOX) (AID 2282960); details: HepG2 Attagene cis-factorial SOX reporter, mRNA; actives raise or lower the signal
In short: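 After 24 h of chemical treatment, transfected HepG2 reporter cells are lysed for total RNA. Transcript levels come from RT-PCR with labelled primer extension and capillary electrophoresis, analysed bidirectionally versus DMSO.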

[3] = target: Transcription factor Sp1 (Homo sapiens) (UniProt P08047); assay: ATG_Sp1_CIS: Attagene CIS-FACTORIAL HepG2 Assay for human Specificity Protein 1 (Sp1) (AID 2282961); details: HepG2 Sp1 cis-reporter transcription, actives raise or lower the signal
Sequence of Transcription factor Sp1 (Homo sapiens) (P08047 whole entry, looked up): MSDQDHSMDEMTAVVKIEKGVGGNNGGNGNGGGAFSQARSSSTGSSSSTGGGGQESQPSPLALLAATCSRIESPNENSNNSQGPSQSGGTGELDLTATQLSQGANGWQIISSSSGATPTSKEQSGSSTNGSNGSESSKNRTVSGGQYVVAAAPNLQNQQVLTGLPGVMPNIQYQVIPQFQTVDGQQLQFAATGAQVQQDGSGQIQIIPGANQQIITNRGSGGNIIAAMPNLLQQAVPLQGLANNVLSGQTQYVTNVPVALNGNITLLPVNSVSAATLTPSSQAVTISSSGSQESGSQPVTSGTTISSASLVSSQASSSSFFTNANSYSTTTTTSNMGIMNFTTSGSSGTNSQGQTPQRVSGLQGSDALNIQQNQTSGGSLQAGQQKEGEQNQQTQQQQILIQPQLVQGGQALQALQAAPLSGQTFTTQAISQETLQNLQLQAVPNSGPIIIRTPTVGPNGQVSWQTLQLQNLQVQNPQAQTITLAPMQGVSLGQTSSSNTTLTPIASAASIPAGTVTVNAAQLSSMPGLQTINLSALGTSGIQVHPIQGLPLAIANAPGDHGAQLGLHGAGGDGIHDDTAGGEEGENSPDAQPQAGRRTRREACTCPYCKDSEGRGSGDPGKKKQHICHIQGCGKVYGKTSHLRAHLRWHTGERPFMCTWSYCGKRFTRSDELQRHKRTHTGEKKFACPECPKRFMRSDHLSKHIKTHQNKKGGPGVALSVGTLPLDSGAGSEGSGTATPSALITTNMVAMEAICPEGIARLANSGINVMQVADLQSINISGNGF
In short: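 Sp1-driven reporter mRNA, read as capillary electrophoresis fluorescence after RT-PCR, in transiently transfected HepG2 cells dosed for 24 h; signal change in either direction relative to DMSO.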

[4] = ATG_SREBP_CIS: Attagene CIS-FACTORIAL HepG2 Assay for human Sterol Regulatory Element Binding (SREBP) (AID 2282962); details: HepG2 Attagene cis-factorial SREBP reporter, mRNA; actives raise or lower the signal
In short: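 In this cis-format assay, HepG2 liver cells express reporters controlled by promoter elements responsive to native transcription factors. Exposure lasts 24 h; reporter mRNA fluorescence from capillary electrophoresis gives the signal, fitted bidirectionally against DMSO.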

[5] = target: Signal transducer and activator of transcription 3 (Homo sapiens) (UniProt P40763); assay: ATG_STAT3_CIS: Attagene CIS-FACTORIAL HepG2 Assay for human Signal Transducer and Activator of Transcription 3 (STAT3) (AID 2282963); details: HepG2, Attagene cis-factorial STAT3 reporter transcription; actives raise or lower the signal
Sequence of Signal transducer and activator of transcription 3 (Homo sapiens) (P40763 whole entry, looked up): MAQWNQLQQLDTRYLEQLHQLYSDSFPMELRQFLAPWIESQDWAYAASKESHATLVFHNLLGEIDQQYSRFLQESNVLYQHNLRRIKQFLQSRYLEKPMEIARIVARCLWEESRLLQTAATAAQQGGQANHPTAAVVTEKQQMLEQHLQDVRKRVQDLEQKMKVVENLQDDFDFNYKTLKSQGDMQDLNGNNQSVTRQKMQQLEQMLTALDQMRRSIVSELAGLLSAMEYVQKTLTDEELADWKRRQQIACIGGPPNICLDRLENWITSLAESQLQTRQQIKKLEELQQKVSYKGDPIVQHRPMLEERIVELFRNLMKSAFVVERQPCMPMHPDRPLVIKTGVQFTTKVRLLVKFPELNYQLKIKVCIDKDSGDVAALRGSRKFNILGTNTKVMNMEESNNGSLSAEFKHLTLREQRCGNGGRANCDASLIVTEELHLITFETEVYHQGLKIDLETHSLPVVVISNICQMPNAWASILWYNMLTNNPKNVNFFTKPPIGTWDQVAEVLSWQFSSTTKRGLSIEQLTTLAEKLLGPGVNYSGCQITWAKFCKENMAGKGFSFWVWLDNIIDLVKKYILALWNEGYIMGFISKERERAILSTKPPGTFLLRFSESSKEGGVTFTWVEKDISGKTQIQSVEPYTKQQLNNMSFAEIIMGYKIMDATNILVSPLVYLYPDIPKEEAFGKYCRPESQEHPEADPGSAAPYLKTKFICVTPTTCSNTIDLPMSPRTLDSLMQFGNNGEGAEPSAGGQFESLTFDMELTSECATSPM
In short: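 Readout is reporter transcript quantified by RT-PCR and capillary electrophoresis, with 6-FAM primer extension and HpaI digestion. Total RNA is taken 24 h after dosing transiently transfected HepG2 carrying cis-regulated reporter units. Bidirectional fit against DMSO.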

[6] = ATG_TA_CIS: Attagene CIS-FACTORIAL HepG2 Assay for human TA Basal Promoter (AID 2282964); details: HepG2 Attagene CIS-factorial TA basal promoter reporter; actives raise or lower the signal
In short: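 Transfected HepG2, 24 h compound exposure; RNA → RT-PCR → FAM primer extension → HpaI cut → CE fluorescence. Gain/loss-of-signal fitted against DMSO negative control. Background-control readout.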

[7] = ATG_TCF_b_cat_CIS: Attagene CIS-FACTORIAL HepG2 Assay for human T-Cell-Factor with beta-catenin (TCF/b-cat) (AID 2282965); details: HepG2 TCF/beta-catenin cis-reporter transcription, actives raise or lower the signal
In short: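 Measured: reporter mRNA in HepG2 transiently transfected with cis-promoter reporter units, 24 h after chemical addition. Fitting was bidirectional, DMSO as negative control.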

[8] = ATG_TAL_CIS: Attagene CIS-FACTORIAL HepG2 Assay for human TAL Basal Promoter (AID 2282966); details: HepG2 Attagene cis-factorial TAL promoter reporter; actives raise or lower the signal;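 note: background control endpoint measuring basal TAL promoter reporter mRNA not a specific factor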
In short: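 After 24 hours of chemical exposure, transfected HepG2 cells yielded RNA that was converted to 6-FAM-labelled, HpaI-digested reporter fragments for capillary electrophoresis. Values derive from bidirectional fitting against DMSO controls.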

[9] = ATG_TGFb_CIS: Attagene CIS-FACTORIAL HepG2 Assay for human Transforming Growth Factor (TGF) (AID 2282967); details: HepG2 Attagene CIS TGFb reporter, mRNA transcription; actives raise or lower the signal
In short: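 Readout: fluorescently labeled reporter cDNA fragments resolved by capillary electrophoresis after RT-PCR. Transfected HepG2 cells dosed for 24 h; endogenous TF activity at TGFB1-linked cis element; gain or loss fitted relative to DMSO.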

[10] = ATG_PPRE_CIS: Attagene CIS-FACTORIAL HepG2 Assay for human Peroxisome Proliferator-activated Response Element (PPRE) (AID 2282958); details: HepG2 PPRE cis-element reporter, Attagene transcription factor profiling; actives raise or lower the signal
In short: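 Multiplexed reporter transcription units under cis-regulatory promoters were transfected into HepG2 cells to capture endogenous factor activity. A 24 h incubation preceded RNA isolation and fluorescent RT-PCR fragment analysis.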

Measured: AC50

CCOP(=S)(OCC)SCSc1cc(Cl)ccc1Cl
not listed: [10]
inactive: all other assays above

O=C/C(Cl)=C(/Cl)C(=O)O
active: [2] 83.9 µM | [4] 159 µM | [9] 43.7 µM
not listed: [1] | [7]
inactive: all other assays above

Cc1cc(C)cc(C)c1
not listed: [10]
inactive: all other assays above

O=[N+]([O-])c1ccc(Nc2ccccc2)cc1
not listed: [10]
inactive: all other assays above

CNC(=O)N(C)c1nc2ccccc2s1
not listed: [1] | [7] | [8]
inactive: all other assays above

CN(N=O)C(N)=O
not listed: [10]
inactive: all other assays above

Cc1cccc(N=Nc2ccc(N(C)C)cc2)c1
not listed: [1] | [7]
inactive: all other assays above

O=c1[nH]c2ccccc2n1C1CCN(CCCC(c2ccc(F)cc2)c2ccc(F)cc2)CC1
active: [4] 3.71 µM
not listed: [10]
inactive: all other assays above

Cc1cc(Cl)ccc1OCCCC(=O)O
not listed: [1] | [5]
inactive: all other assays above

CCOC(=O)CC(=O)CCl
active: [2] 26.2 µM | [3] 23.9 µM | [4] 26.2 µM | [9] 36.1 µM
not listed: [10]
inactive: all other assays above

C=CC(=O)[O][Sn]([CH2]CCC)([CH2]CCC)[CH2]CCC
inactive: [1] | [6] | [7] | [8]
active: [2] 0.67 µM | [3] 0.504 µM | [4] 0.189 µM | [5] 0.657 µM | [9] 0.367 µM

COC(=O)Nc1cccc(OC(=O)Nc2cccc(C)c2)c1
not listed: [1]
inactive: all other assays above

NNCCO
active: [1] 25.4 µM
not listed: [10]
inactive: all other assays above

O=S(=O)(c1ccc(Cl)cc1)c1cc(Cl)c(Cl)cc1Cl
active: [4] 14.5 µM
not listed: [1] | [7]
inactive: all other assays above

O=NN1CCCCCC1
not listed: [10]
inactive: all other assays above

[F][Sn]([c]1ccccc1)([c]1ccccc1)[c]1ccccc1
inactive: [4] | [7] | [8] | [9]
active: [1] 0.0319 µM | [2] 0.328 µM | [3] 0.303 µM | [5] 0.597 µM | [6] 0.58 µM

Cc1ccc(OP(=O)(Oc2ccc(C)cc2C)Oc2ccc(C)cc2C)c(C)c1
not listed: [1] | [3]
inactive: all other assays above

ClCc1ccccc1Cl
active: [2] 120 µM | [3] 100 µM
not listed: [10]
inactive: all other assays above

C[C@]12CC[C@@H](O)C[C@@H]1CC[C@@H]1[C@@H]2CC[C@]2(C)C(=O)CC[C@@H]12
not listed: [10]
inactive: all other assays above

O=S(=O)(Oc1ccc(Cl)cc1)c1ccc(Cl)cc1
active: [9] 63.8 µM
not listed: [1] | [5]
inactive: all other assays above

[Cl][Sn]([c]1ccccc1)([c]1ccccc1)[c]1ccccc1
active: [10] 0.0117 µM | [2] 0.217 µM | [3] 1.66 µM | [6] 0.251 µM | [8] 1.13 µM
inactive: [4] | [7] | [9]

Clc1cnc(Oc2ccc(Oc3ncc(Cl)cc3Cl)cc2)c(Cl)c1
not listed: [10]
inactive: all other assays above

C=C(C)C(=O)OCC(CC)CCCC (centres undefined)
not listed: [10]
inactive: all other assays above

O=C(Nc1ccc(Br)cc1)c1cc(Br)cc(Br)c1O
active: [10] 5.26 µM | [9] 4.16 µM
not listed: [1] | [7]
inactive: all other assays above

Cl[C@H]1OCCO[C@@H]1Cl
not listed: [1]
inactive: all other assays above

O=[N+]([O-])c1cc([As](=O)(O)O)ccc1O
not listed: [10]
inactive: all other assays above

O=S1(=O)OC(c2cc(Br)c(O)c(Br)c2)(c2cc(Br)c(O)c(Br)c2)c2ccccc21
active: [10] 57.4 µM | [7] 121 µM
not listed: [1] | [8]
inactive: all other assays above

CNC(=O)CSP(=O)(OC)OC
not listed: [1]
inactive: all other assays above

Cc1ccc2nc3sc(=O)sc3nc2c1
active: [2] 6.58 µM | [6] 43.9 µM
not listed: [1] | [5]
inactive: all other assays above

BrCCCCBr
not listed: [10]
inactive: all other assays above

O=C(NC(=O)c1c(F)cccc1F)Nc1cc(Cl)c(OC(F)(F)C(F)C(F)(F)F)cc1Cl (centres undefined)
not listed: [10]
inactive: all other assays above

O=C(NC(=O)c1c(F)cccc1F)Nc1cc(Cl)c(F)c(Cl)c1F
not listed: [10]
inactive: all other assays above

C=CCN=C=S
not listed: [10]
inactive: all other assays above

CCCCOC(C)=O
not listed: [10]
inactive: all other assays above

O=[N+]([O-])c1ccccc1O
not listed: [10]
inactive: all other assays above

O=S(=O)(C(Cl)(Cl)Cl)C(Cl)(Cl)Cl
active: [2] 11.1 µM | [3] 11.1 µM | [4] 16.8 µM | [6] 16.9 µM | [7] 7.46 µM
inactive: [10] | [8] | [9]

Cc1cc(-c2cc(C)c(N)c(C)c2)cc(C)c1N
not listed: [10]
inactive: all other assays above

COc1ccccc1N
not listed: [10]
inactive: all other assays above

CC(C)(C1CCC(O)CC1)C1CCC(O)CC1 (centres undefined)
not listed: [5] | [7] | [10]
inactive: all other assays above

C1CN2CCN1CC2
not listed: [10]
inactive: all other assays above

CN(C)CCN(C)C
not listed: [5] | [8] | [10]
inactive: all other assays above

Nc1cccnc1
not listed: [10]
inactive: all other assays above

CC(C)[N+](=O)[O-]
not listed: [3] | [10]
inactive: all other assays above

CC(C)(C)c1ccc(CCOc2ncnc3ccccc23)cc1
not listed: [8] | [10]
inactive: all other assays above

CC(c1ccc(O)cc1)c1ccc(O)cc1
not listed: [10]
inactive: all other assays above

CC(C)=CC1C(C(=O)OCc2cccc(Oc3ccccc3)c2)C1(C)C (centres undefined)
not listed: [7] | [10]
inactive: all other assays above

Oc1ccc(Cc2ccc(O)cc2)cc1
not listed: [10]
inactive: all other assays above

CC(C=O)Cc1ccc2c(c1)OCO2 (centres undefined)
not listed: [8] | [10]
inactive: all other assays above

C=CC(Cl)CCl (centres undefined)
not listed: [10]
inactive: all other assays above

O=[N+]([O-])c1c2ccccc2cc2ccccc12
not listed: [7] | [10]
inactive: all other assays above

CCOP(=O)(OCC)SCCSCC
not listed: [7] | [10]
inactive: all other assays above

CC(C)(C)c1cc([N+](=O)[O-])cc(C(C)(C)C)c1O
active: [1] 28.7 µM | [9] 26.3 µM
not listed: [8] | [10]
inactive: all other assays above

CCCCN(CCCC)C(=S)[S-].CCCCN(CCCC)C(=S)[S-].[Ni+2]
not listed: [3] | [10]
inactive: all other assays above

CCNc1nc(NCC)nc(SC)n1
not listed: [7] | [8] | [10]
inactive: all other assays above

Reference: PubChem BioAssay (EPA / NIEHS)
